Measurements: PubChem BioAssay AID1745853 (National Center for Advancing Translational Sciences (NCATS), 2022)
The whole screen tested about 25,000 compounds, of which about 970 (3.9%) were called active. About 8% were inconclusive and are not listed. The rule behind the calls is not given here. The list comes from a sample in which actives are over-represented; it also holds similar structures and randomly drawn compounds.

Columns and labels:
Assay in all cases: Primary Screen for Target Class Profiling of Small Molecule Inhibitors of Methyltransferases
[1] = target: Catechol O-methyltransferase (Homo sapiens) (UniProt P21964); details: purified enzyme, MTase-Glo SAH luminescence; at 40 µM; stronger effect = lower value
Excerpt: (§1) PI: Matthew D. Hall Ph.D. and Quinlin M. Hanson Ph.D.
(§2) National Center for Advancing Translational Sciences (NCATS)
(§3) National Institute of Health (NIH), Rockville, MD
(§4) Target class profiling (TCP) is a chemical biology approach amenable to investigating understudied biological targets. TCP is achieved by developing a generalizable assay platform and applying it to screen a curated set of compound libraries against representative members of a target class. Small molecule methyltransferases (SMMTase) are a subclass of methyltransferase that act on metabolites to modulate signaling pathways, metabolize xenobiotics, or balance the available methyl pool. We screened four curated libraries totaling 27,574 unique compounds against the SMMTases nicotinamide N-methyltransferase (NNMT), phenylethanolamine N-methyltransferase (PNMT), histamine N-methyltransferase (HNMT), glycine N-methyltransferase (GNMT), catechol O-methyltransferase (COMT), and guanidinoacetate N-methyltransferase (GAMT). The data generated by this TCP can be leveraged for informed tool molecule development. For example, in the associated publication we identified a chemotype of HNMT-selective inhibitors. Additionally, we identified a putative SMMTase-selective inhibitor with potential as a tool molecule for studying broader methyltransferase biology.
(§5) High-through put screening assays were developed at the National Center for Advancing Translational Science (NCATS) for the enzymes NNMT, PNMT, HNMT, GNMT, COMT, and GAMT. Enzymatic activity was measured as a function of SAM cofactor conversion using the MTase Glo kit (Promega) for all enzymes. All assays were performed in 1536-well format with substrates and SAM concentrations at KM values. Enzyme concentration and assay timing were optimized for 10-20% SAM conversion. Initial screening of 27,574 compounds was done as single-point assays using the highest compound concentration (40 uM). […] These compounds were replated in 11-point dose response and assayed against NNMT, PNMT, HNMT, GNMT, COMT, GAMT, and a counter-assay. The IC50 and efficacy (maximal response) values were determined for each dose-response curve. These values are also accounted for in the area under the curve (AUC) values.
(§6) PROTOCOL TABLE (as described by Inglese J, Shamu CE and Guy RK. 2007)
(§7) SEQUENCE No. (e.g., 1, 2, 3, etc.); […] (e.g., Cells, Incubation, Reagent, etc.); VALUE; DESCRIPTION.
(§8) 1; Reagent; 2 uL; SMMTase Enzyme (2x) in reaction buffer, columns 1- 48.
(§9) 2; Reagent; 1 uL; SAM (4x) in reaction buffer, columns 1-48.
(§10) 3; Controls; 23 nL; DMSO in column 4; sinefungin in DMSO (0 uM - 40 uM) in 7-point 1:2 dilution series (n = 2) in column 2.
(§11) 4; Compounds; 23 nL; Columns 5-48.
(§12) 5; Reagent; 1 uL; Substrate (4x) in reaction buffer, columns 2-48.
(§13) 6; Time; 20-30 min; Incubation.
(§14) 7; Reagent; 1 uL; MTase-Glo reagent (5X), columns 1-48.
(§15) 8; Time; 30 min; Incubation.
(§16) 9; Reagent; 5 uL; MTase-Glo Detection reagent, columns 1-48.
(§17) 10; Time; 30 min; Incubation, luminescence evolution.
(§18) 11; Detection; Luminescence; ViewLux uHTS Microplate Imager (PerkinElmer).
(§19) NOTES (numbers refer to Sequence numbers above)
(§20) 1, 2, 5. White Medium Binding Greiner 1536-well plates (Cat #789175-F, Greiner Bio-One, Monroe, NC); Reaction buffer: 50 mM Tris, pH 8.0, 3 mM MgCl2, 1 mM EDTA, 50 mM NaCl, 1 mM DTT, and 0.1 mg/mL BSA. Evaporation was prevented by covering assay plates with metal lids containing holes to allow gas diffusion.
(§21) 1. Six SMMTase were profiled: HNMT, GNMT, PNMT, COMT, NNMT, GAMT
(§22) 5. The corresponding substrate was used for each enzyme: HNMT - 5.3 uM Histamine; GNMT - >500 uM Glycine; PNMT - 16.2 uM Norephinephrine; COMT - 13.7 uM Norephinephrine; NNMT - 3.8 uM Nicotinamide; GAMT - 2.5 uM Guanidinoacetate.6, 8, 10. Room temperature
(§23) 6. Final reaction conditions: 10 nM COMT, 5 uM SAM, 15 uM norepinephrine, 50 mM Tris, pH 8.0, 3 mM MgCl2, 1 mM EDTA, 50 mM NaCl, 1 mM DTT, and 0.1 mg/mL BSA; refer to tables 2 and S1 for specific timing.
8. […]

[2] = target: Glycine N-methyltransferase (Homo sapiens) (UniProt Q14749); details: purified enzyme, MTase-Glo SAH luminescence; measured here: GNMT inhibition; at 40 µM; stronger effect = lower value
Excerpt: as §1, §2, §3, §4, §5, §6, §7, §8, §9, §10, §11, §12, §13, §14, §15, §16, §17, §18, §19, §20, §21, §22, §23
8. […]

[3] = target: Guanidinoacetate N-methyltransferase (Homo sapiens) (UniProt Q14353); details: purified enzyme, MTase-Glo SAH luminescence; measured here: GAMT inhibition; at 40 µM; stronger effect = lower value
Excerpt: as §1, §2, §3, §4, §5, §6, §7, §8, §9, §10, §11, §12, §13, §14, §15, §16, §17, §18, §19, §20, §21, §22, §23
8. […]

[4] = target: Histamine N-methyltransferase (Homo sapiens) (UniProt P50135); details: purified enzyme, MTase-Glo SAH luminescence; measured here: HNMT inhibition; at 40 µM; stronger effect = lower value
Excerpt: as §1, §2, §3, §4, §5, §6, §7, §8, §9, §10, §11, §12, §13, §14, §15, §16, §17, §18, §19, §20, §21, §22, §23
8. […]

[5] = target: Nicotinamide N-methyltransferase (Homo sapiens) (UniProt P40261); details: purified enzyme, MTase-Glo SAH luminescence; measured here: NNMT inhibition; at 40 µM; stronger effect = lower value
Excerpt: as §1, §2, §3, §4, §5, §6, §7, §8, §9, §10, §11, §12, §13, §14, §15, §16, §17, §18, §19, §20, §21, §22, §23
8. […]

[6] = target: Phenylethanolamine N-methyltransferase (Homo sapiens) (UniProt P11086); details: purified enzyme, MTase-Glo SAH luminescence; measured here: PNMT inhibition; at 40 µM; stronger effect = lower value
Excerpt: as §1, §2, §3, §4, §5, §6, §7, §8, §9, §10, §11, §12, §13, §14, §15, §16, §17, §18, §19, §20, §21, §22, §23
8. […]
% is set by controls: 0 for no effect and ±100 for the full control effect.

Nicotinamide N-methyltransferase (Homo sapiens), sequence (P40261 whole entry, looked up): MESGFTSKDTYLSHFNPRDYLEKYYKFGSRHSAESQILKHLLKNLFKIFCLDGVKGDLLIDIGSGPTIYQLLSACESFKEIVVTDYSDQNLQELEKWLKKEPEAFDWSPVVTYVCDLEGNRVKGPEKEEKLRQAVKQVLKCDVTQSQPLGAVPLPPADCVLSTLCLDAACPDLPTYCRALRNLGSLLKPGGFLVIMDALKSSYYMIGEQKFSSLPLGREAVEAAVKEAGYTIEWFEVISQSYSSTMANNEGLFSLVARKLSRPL
Histamine N-methyltransferase (Homo sapiens), sequence (P50135 whole entry, looked up): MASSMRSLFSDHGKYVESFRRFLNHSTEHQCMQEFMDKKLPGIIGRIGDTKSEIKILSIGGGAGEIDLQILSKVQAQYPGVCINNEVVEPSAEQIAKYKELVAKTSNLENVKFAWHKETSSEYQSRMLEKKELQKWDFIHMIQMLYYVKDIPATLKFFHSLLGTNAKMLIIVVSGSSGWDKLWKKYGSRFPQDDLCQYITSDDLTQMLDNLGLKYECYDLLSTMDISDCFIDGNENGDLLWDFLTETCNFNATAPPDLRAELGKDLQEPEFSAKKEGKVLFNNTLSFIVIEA
Glycine N-methyltransferase (Homo sapiens), sequence (Q14749 whole entry, looked up): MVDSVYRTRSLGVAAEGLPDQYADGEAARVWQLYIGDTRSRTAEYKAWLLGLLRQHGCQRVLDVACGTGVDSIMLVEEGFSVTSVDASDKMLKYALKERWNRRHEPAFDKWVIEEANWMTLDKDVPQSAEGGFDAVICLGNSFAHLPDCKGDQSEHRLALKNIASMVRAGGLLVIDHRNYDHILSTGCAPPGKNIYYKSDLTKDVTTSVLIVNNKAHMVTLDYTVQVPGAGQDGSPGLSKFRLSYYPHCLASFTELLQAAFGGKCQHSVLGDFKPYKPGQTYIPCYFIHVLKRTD
Catechol O-methyltransferase (Homo sapiens), sequence (P21964 whole entry, looked up): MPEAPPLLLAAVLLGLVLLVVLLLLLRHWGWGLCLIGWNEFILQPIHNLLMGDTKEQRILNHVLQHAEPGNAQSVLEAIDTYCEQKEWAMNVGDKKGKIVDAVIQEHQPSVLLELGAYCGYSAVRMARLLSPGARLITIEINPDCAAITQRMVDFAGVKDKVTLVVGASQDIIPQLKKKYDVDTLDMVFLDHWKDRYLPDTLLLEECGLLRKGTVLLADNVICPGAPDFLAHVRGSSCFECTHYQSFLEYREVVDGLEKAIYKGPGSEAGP
Phenylethanolamine N-methyltransferase (Homo sapiens), sequence (P11086 whole entry, looked up): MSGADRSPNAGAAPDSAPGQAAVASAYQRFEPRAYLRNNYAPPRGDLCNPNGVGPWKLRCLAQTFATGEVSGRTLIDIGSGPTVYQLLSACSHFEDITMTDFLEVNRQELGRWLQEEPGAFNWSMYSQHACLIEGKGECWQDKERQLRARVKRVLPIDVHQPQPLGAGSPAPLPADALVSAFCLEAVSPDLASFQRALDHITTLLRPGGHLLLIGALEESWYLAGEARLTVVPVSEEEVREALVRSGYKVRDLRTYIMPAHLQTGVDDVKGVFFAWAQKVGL

| Compound | activity change, negative = inhibition [1] | activity change, negative = inhibition [2] | activity change, negative = inhibition [3] | activity change, negative = inhibition [4] | activity change, negative = inhibition [5] | activity change, negative = inhibition [6] |
| --- | --- | --- | --- | --- | --- | --- |
| CCc1ccc(C2c3cccn3-c3ccccc3CN2C(=O)Nc2cc(C)cc(C)c2)cc1 (stereo not given) | 5.19% (inactive) | 9.8% | 0.9% | 2.8% | 4.04% | 7.84% |
| COc1cccc(CC(=O)N2CCCCCC2CN2CCCC2)c1 (stereo not given) | 3.61% (inactive) | -1.59% | -5.27% | -5.48% | -4.35% | 0.866% |
| CO[C@H]1C[C@H](O[C@H]2CC[C@]3(CO)[C@H]4CC[C@]5(C)[C@@H](C6=CC(=O)OC6)CC[C@]5(O)[C@@H]4CC[C@]3(O)C2)O[C@H](C)[C@H]1O | -8.57% (inactive) | -6.2% | -5.89% | -0.519% | -17.6% | -14.3% |
| C[C@H]1O[C@@H](O[C@H]2CC[C@]3(CO)C4CC[C@]5(C)[C@@H](C6=CC(=O)OC6)CC[C@]5(O)[C@@H]4CC[C@H]3C2)[C@H](O)[C@H](O)[C@@H]1O[C@@H]1O[C@H](CO)[C@@H](O)[C@H](O)[C@H]1O (stereo not given in full) | -91.7% (active) | -5.56% | -4.58% | -5.35% | -16% | 0.37% |
| CCC1c2cccn2-c2ccccc2CN1C(=O)Nc1cccc(C)c1C (stereo not given) | 2.68% (inactive) | -0.789% | 3.87% | -2.49% | -4.56% | 2.16% |
| COCC1CN(Cc2ccsc2)CC12CCNCC2 (stereo not given) | -8.14% (inactive) | -4.38% | -6.87% | -9.72% | -11.7% | -11.5% |
| CN(C)c1ccc(C2c3cccn3-c3ccccc3CN2C(=O)NCc2ccccc2)cc1 (stereo not given) | 0.57% (inactive) | 0.802% | 6.24% | -5.35% | -6.61% | -0.417% |
| CN(C)c1ccc(C2c3cccn3-c3ccccc3CN2C(=O)Nc2ccccc2)cc1 (stereo not given) | -1.13% (inactive) | 1.96% | -0.001% | -8% | -4.78% | -1.52% |
| CCc1ccccc1NC(=O)N1Cc2ccccc2-n2cccc2C1c1ccccc1Cl (stereo not given) | -0.522% (inactive) | 4.4% | 3.52% | -2.61% | 1.65% | 1.03% |
| NCC(O)c1ccc(O)cc1 (stereo not given) | 3.68% (active) | -1.52% | 3.17% | -74.4% | -9.18% | 11.4% |
| COC(=O)c1ccccc1NC(=O)N1Cc2ccccc2-n2cccc2C1c1ccccc1Cl (stereo not given) | 3.56% (inactive) | 11.4% | 3.31% | 5.36% | 0.178% | 5.41% |
| CC(=O)Nc1ccc(-c2ccc3n(c2=O)C[C@H]2C[C@@H]3CN(C3CCN(C)CC3)C2)cc1 | -5.08% (inactive) | -3.31% | -2.09% | -19.5% | -9.65% | 8.92% |
| COc1cccc([C@H]2CN(c3cc(C)nc(N)n3)[C@@H]3C4CCN(CC4)[C@H]23)c1 | -2.54% (inactive) | -5.12% | -8.6% | -24.3% | -8.14% | -9.36% |
| C#C[C@]1(O)CC[C@H]2[C@@H]3CC[C@H]4Cc5nc6nc7ccccc7n6cc5C[C@]4(C)[C@H]3CC[C@@]21C | -23.3% (active) | -13.8% | -29.6% | -17.3% | -52.4% | -33.3% |
| COC1CC(O[C@H]2CC[C@@]3(C)C(CCC4C3CC[C@]3(C)[C@@H](C5=CC(=O)OC5)CC[C@]43O)C2)OC(C)C1O (stereo not given in full) | -9.86% (inactive) | -6.87% | -29.4% | 1.18% | -27.7% | -12.7% |
